# In PubChem BioAssay (NCATS):
# Values without a mark were called inactive. Inconclusive results are not listed. Activity calls are given as the source filed them. The call rests on the fitted dose curve; in most records, active means well fitted curve in the direction sought with a large enough effect; inconclusive means small, poorly fitted or top-dose-only effect, or another doubt; inactive means no such curve, though single readings can be large; an effect the other way counts as inactive or inconclusive.
# How the values were obtained:
# [1] = P-glycoprotein substrates identified in KB-8-5-11 adenocarcinoma cell line, qHTS therapeutic library screen (AID 1346987); further: nearly all actives have a fitted effect of over 65% in size; further: potency means the concentration at half of the fitted maximal effect
# Method in brief: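 Compounds are pinned in dose-response onto KB-8-5-11 cells (500 cells/well, colchicine-free medium) and left 72 h at 37 degree C. CellTiter-Glo luminescence then yields AC50 values.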
# [2] = Primary qHTS for inhibitors of nuclear receptor binding SET domain protein 2 (NSD2) in an isogenic RCH-ACV NSD2 p.E1099K mutant (9B) (AID 1645876); further: nearly all actives have a fitted effect of over 70% in size; further: potency means the concentration at half of the fitted maximal effect
# [3] = Primary qHTS for inhibitors of nuclear receptor binding SET domain protein 2 (NSD2) in an RCH-ACV wild type WT cells (2C) (AID 1645877); further: nearly all actives have a fitted effect of over 70% in size; further: potency means the concentration at half of the fitted maximal effect
# [4] = biological target: Glutathione peroxidase 1 (Homo sapiens) (UniProt P07203); assay: Primary qHTS Assay for Inhibitors of Recombinant Selenoprotein Glutathione Peroxidase 1 (GPX1) (AID 1845191); further: nearly all actives have a fitted effect of over 65% in size
# Method in brief: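 GPX1 10 nM, GR 100 nM, GSH 1 mM, NADPH 0.5 mM, CHP 0.5 mM (final). 30-min cpd preincubation, RT. Ex340/Em450 read t=0, t=15 min.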
# [5] = biological target: Phospholipid hydroperoxide glutathione peroxidase GPX4 (Homo sapiens) (UniProt P36969); assay: Primary qHTS Assay for Inhibitors of Recombinant Selenoprotein Glutathione Peroxidase 4 (GPX4) (AID 1845192); further: nearly all actives have a fitted effect of over 65% in size
# Method in brief: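 qHTS, GR-coupled: GPX4 200 nM + cpd 30 min RT → GSH 1 mM, NADPH 0.5 mM, GR 100 nM → CHP 0.5 mM start; fluor 340/450 at t0 and t15 min; no-enzyme wells as control.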
# [6] = system: Nanoluciferase (engineered Oplophorus gracilirostris luciferase); assay: Primary Nanoluciferase (NLuc) qHTS assay for identification of artifact compounds. (AID 1845222);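 further: NLuc secreted into diluted conditioned medium of S16 cells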
# Method in brief: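 Using secreted nanoluciferase in S16 culture medium (0.22 um filtered, 1:55 dilution), compounds were preincubated 15 min at RT. Signal was generated with Nano-Glo reagent (1:100) over 5 min.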
# [7] = system: CRL-7250; assay: Cytotoxic Profiling of Annotated Libraries Using Quantitative High-Throughput Screening (AID 1296008); settings: Five cell lines viability, CellTiter-Glo ATP luminescence, 48-72 h; max response: stronger effect = lower value; further: nearly all actives have a fitted effect of over 60% in size; further: potency means the concentration at half of the fitted maximal effect; on max response: on the % scale 0 is the no-effect control and ±100 the full control effect
# Method in brief: (§1)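 Compounds were pin-transferred onto cells and incubated 48 or 72 hr at 37 degree Celsius, 95% humidity. CellTiter-Glo was added, plates sat 10 min at room temperature, then ATP-coupled luminescence was imaged as the viability read-out.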
# [8] = system: HEK293; assay: as above; settings: Five cell lines viability, CellTiter-Glo ATP luminescence, 48-72 h; max response: stronger effect = lower value
# Method in brief: as §1
# [9] = system: HaCat; assay: as above; settings: Five cell lines viability, CellTiter-Glo ATP luminescence, 48-72 h; max response: stronger effect = lower value
# Method in brief: as §1
# [10] = system: C33A; assay: Primary qHTS to identify gynecologic anti-cancer compounds using libraries of approved drugs and bioactive compounds (AID 1345084); settings: Gynecologic cancer cell panel viability, ATPlite luminescence, 48 h; series mostly up to 57.5 µM; further: nearly all actives have a fitted effect of over 55% in size; further: potency means the concentration at half of the fitted maximal effect
# Method in brief: (§2)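 Measured: luminescence after ATPlite addition (15 min, RT). Exposure: 48 h, 37 C, 5% CO2.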
# [11] = system: CASKI; assay: as above; settings: Gynecologic cancer cell panel viability, ATPlite luminescence, 48 h; series mostly up to 57.5 µM
# Method in brief: as §2
# [12] = system: HeLa; assay: as above; settings: Gynecologic cancer cell panel viability, ATPlite luminescence, 48 h; series mostly up to 57.5 µM
# Method in brief: as §2
# [13] = system: Hek293T; assay: as above; settings: Gynecologic cancer cell panel viability, ATPlite luminescence, 48 h, control line for the selectivity index; series mostly up to 57.5 µM
# Method in brief: as §2
# [14] = system: OV90; assay: as above; settings: Gynecologic cancer cell panel viability, ATPlite luminescence, 48 h; series mostly up to 57.5 µM
# Method in brief: as §2
# [15] = system: PA-1; assay: as above; settings: Gynecologic cancer cell panel viability, ATPlite luminescence, 48 h; series mostly up to 57.5 µM
# Method in brief: as §2
# [16] = system: Tov-21-G; assay: as above; settings: Gynecologic cancer cell panel viability, ATPlite luminescence, 48 h; series mostly up to 57.5 µM
# Method in brief: as §2
# [17] = system: Tov112D; assay: as above; settings: Gynecologic cancer cell panel viability, ATPlite luminescence, 48 h; series mostly up to 57.5 µM
# Method in brief: as §2
# [18] = biological target: Luciferin 4-monooxygenase (Photinus pyralis) (UniProt P08659); assay: Primary firefly luciferase (FLuc) qHTS assay for identification of artifact compounds. (AID 1845220); settings: outcome: dose series up to 54.1 µM unless noted; further: nearly all actives have a fitted effect of over 60% in size
# Method in brief: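 In this counter-screen for luciferase artifacts, test compounds met substrate (10 uM each luciferin and ATP) before 10 nM enzyme started the reaction. Light output was measured 5 min later.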
# [19] = system: Es-2; assay: Primary qHTS to identify gynecologic anti-cancer compounds using libraries of approved drugs and bioactive compounds (AID 1345084); settings: Gynecologic cancer cell panel viability, ATPlite luminescence, 48 h; series mostly up to 57.5 µM; further: nearly all actives have a fitted effect of over 55% in size; further: potency means the concentration at half of the fitted maximal effect
# Method in brief: as §2
# [20] = system: NIH3T3; assay: Cytotoxic Profiling of Annotated Libraries Using Quantitative High-Throughput Screening (AID 1296008); settings: Five cell lines viability, CellTiter-Glo ATP luminescence, 48-72 h; max response: stronger effect = lower value; further: nearly all actives have a fitted effect of over 60% in size; further: potency means the concentration at half of the fitted maximal effect; on max response: on the % scale 0 is the no-effect control and ±100 the full control effect
# Method in brief: as §1
# Sequence of Glutathione peroxidase 1 (Homo sapiens) (P07203 whole entry, looked up): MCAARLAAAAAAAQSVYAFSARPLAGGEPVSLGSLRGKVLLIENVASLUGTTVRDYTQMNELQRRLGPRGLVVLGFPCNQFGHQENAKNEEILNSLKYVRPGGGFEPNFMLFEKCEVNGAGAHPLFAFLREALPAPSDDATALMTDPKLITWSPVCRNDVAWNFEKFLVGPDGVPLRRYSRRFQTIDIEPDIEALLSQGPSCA
# Sequence of Phospholipid hydroperoxide glutathione peroxidase GPX4 (Homo sapiens) (P36969 whole entry, looked up): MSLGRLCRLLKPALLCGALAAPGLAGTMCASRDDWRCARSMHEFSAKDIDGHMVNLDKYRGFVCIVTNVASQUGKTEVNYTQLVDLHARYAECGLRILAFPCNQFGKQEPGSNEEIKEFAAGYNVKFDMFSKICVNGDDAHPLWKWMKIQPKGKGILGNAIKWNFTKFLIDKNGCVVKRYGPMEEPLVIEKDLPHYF
compound,measurement,setting,value
C=C(CO)C(=O)O[C@H]1CC(=C)[C@@H]2C[C@H](O)C(=C)[C@@H]2[C@H]2OC(=O)C(=C)[C@@H]21,Potency,[1],inactive
same,Potency,[2],4.5 µM (active)
same,Potency,[3],2.01 µM (active)
same,Potency,[4],inactive
same,Potency,[5],inactive
same,Potency,[6],inactive
same,max response,[7],-4.04%
same,Potency,[8],5.7 µM (active)
same,max response,[9],4.94%
same,Potency,[10],inactive
same,Potency,[11],inactive
same,Potency,[12],inactive
same,Potency,[13],inactive
same,Potency,[14],inactive
same,Potency,[15],inactive
same,Potency,[16],inactive
same,Potency,[17],inactive
O=C(OC[C@H]1O[C@@H](Oc2ccc(O)cc2CO)[C@H](O)[C@@H](O)[C@@H]1O)c1ccccc1,Potency,[1],inactive
same,Potency,[2],inactive
same,Potency,[4],inactive
same,Potency,[5],inactive
same,outcome,[18],inactive
same,Potency,[6],inactive
same,max response,[7],2.78%
same,max response,[8],0.485%
same,max response,[9],-28.3%
same,Potency,[10],inactive
same,Potency,[11],inactive
same,Potency,[19],inactive
same,Potency,[12],inactive
same,Potency,[13],inactive
same,Potency,[14],inactive
same,Potency,[15],inactive
same,Potency,[16],inactive
same,Potency,[17],inactive
CC(C)(C)[C@]1(O)C[C@@H]2OC(=O)C[C@@]23C(=O)O[C@@H]2OC(=O)[C@@H](O)[C@]213,Potency,[1],inactive
same,Potency,[2],inactive
same,Potency,[3],inactive
same,Potency,[4],inactive
same,Potency,[5],inactive
same,outcome,[18],inactive
same,Potency,[6],inactive
same,max response,[7],1.12%
same,max response,[8],1.81%
same,max response,[9],-5.58%
same,max response,[20],3.76%
same,Potency,[10],inactive
same,Potency,[11],inactive
same,Potency,[19],inactive
same,Potency,[12],inactive
same,Potency,[13],inactive
same,Potency,[14],inactive
same,Potency,[15],inactive
same,Potency,[16],inactive
same,Potency,[17],inactive
C[C@]12CC[C@H](O)C[C@H]1CC[C@@H]1[C@@H]2[C@H](O)C(=O)[C@]2(C)[C@@H](c3ccc(=O)oc3)CC[C@]12O,Potency,[1],0.0259 µM (active)
same,Potency,[2],0.0205 µM (active)
same,Potency,[3],0.0515 µM (active)
same,Potency,[4],inactive
same,Potency,[5],inactive
same,outcome,[18],inactive
same,Potency,[6],inactive
same,Potency,[7],0.0411 µM (active)
same,Potency,[8],0.0326 µM (active)
same,Potency,[9],0.13 µM (active)
same,max response,[20],-1.67%
same,Potency,[11],0.398 µM (active)
same,Potency,[19],0.0891 µM (active)
same,Potency,[14],0.282 µM (active)
same,Potency,[15],0.0794 µM (active)
CO[C@H]1[C@@H](O)[C@@H](C)O[C@@H](O[C@@H]2C=C3C(OC(C)=O)CC4(O)C(CC[C@]5(C)[C@@H](C6=CC(=O)OC6)CC[C@]45O)[C@@]3(C)CC2)[C@@H]1O (stereo partly drawn),Potency,[1],0.193 µM (active)
same,Potency,[2],0.0483 µM (active)
same,Potency,[3],0.0858 µM (active)
same,Potency,[4],inactive
same,Potency,[5],inactive
same,Potency,[6],inactive
same,Potency,[7],0.137 µM (active)
same,Potency,[8],0.0862 µM (active)
same,Potency,[9],2.43 µM (active)
same,max response,[20],-11.7%
same,Potency,[10],0.178 µM (active)
same,Potency,[11],2.82 µM (active)
same,Potency,[19],0.447 µM (active)
same,Potency,[12],0.501 µM (active)
same,Potency,[13],0.251 µM (active)
same,Potency,[14],2.51 µM (active)
same,Potency,[15],0.316 µM (active)
same,Potency,[16],0.282 µM (active)
same,Potency,[17],0.1 µM (active)
COc1ccc2c3c([nH]c2c1)C(C=C(C)C)N1C(=O)C2CCCN2C(=O)C1C3 (stereo not drawn),Potency,[1],inactive
same,Potency,[4],inactive
same,Potency,[5],inactive
same,outcome,[18],inactive
same,Potency,[6],inactive
same,max response,[7],-26.7%
same,max response,[8],-10.4%
same,max response,[9],-17.6%
same,max response,[20],-20.2%
same,Potency,[10],inactive
same,Potency,[11],inactive
same,Potency,[19],inactive
same,Potency,[12],inactive
same,Potency,[13],inactive
same,Potency,[14],inactive
same,Potency,[15],inactive
same,Potency,[16],inactive
same,Potency,[17],inactive
CC[C@@H]1C[C@H]2CC[C@H](O2)[C@H](C)C(=O)O[C@@H](C)C[C@@H]2CC[C@@H](O2)[C@@H](C)C(=O)O[C@H](CC)C[C@H]2CC[C@H](O2)[C@H](C)C(=O)O[C@@H](C)C[C@@H]2CC[C@@H](O2)[C@@H](C)C(=O)O1,Potency,[1],1.93 µM (active)
same,Potency,[2],0.0192 µM (active)
same,Potency,[3],0.0216 µM (active)
same,Potency,[4],inactive
same,Potency,[5],inactive
same,outcome,[18],inactive [at 25.7 µM]
same,Potency,[6],inactive
same,Potency,[7],0.385 µM (active)
same,Potency,[8],0.0544 µM (active)
same,Potency,[9],1.53 µM (active)
same,Potency,[20],0.0862 µM (active)
same,Potency,[10],0.316 µM (active)
same,Potency,[11],0.447 µM (active)
same,Potency,[19],0.708 µM (active)
same,Potency,[12],0.794 µM (active)
same,Potency,[13],0.631 µM (active)
same,Potency,[14],0.398 µM (active)
same,Potency,[15],0.355 µM (active)
same,Potency,[16],0.794 µM (active)
same,Potency,[17],0.562 µM (active)
CC(=O)OC[C@]12C[C@H](OC(=O)CC(C)C)C(C)=C[C@H]1O[C@@H]1[C@H](O)C[C@@]2(C)[C@]12CO2,Potency,[1],0.709 µM (active)
same,Potency,[2],0.632 µM (active)
same,Potency,[3],0.317 µM (active)
same,Potency,[4],inactive
same,Potency,[5],inactive
same,outcome,[18],inactive [at 25.7 µM]
same,Potency,[6],inactive
same,Potency,[7],3.17 µM (active)
same,Potency,[8],0.563 µM (active)
same,Potency,[9],6.32 µM (active)
same,Potency,[20],0.893 µM (active)
same,Potency,[10],2.82 µM (active)
same,Potency,[19],3.98 µM (active)
same,Potency,[12],3.98 µM (active)
same,Potency,[13],1 µM (active)
same,Potency,[14],4.47 µM (active)
same,Potency,[15],1 µM (active)
same,Potency,[16],4.47 µM (active)
same,Potency,[17],2.24 µM (active)
COC1CC(O[C@H]2CC[C@@]3(C)C(CCC4C3CC[C@]3(C)[C@@H](C5=CC(=O)OC5)CC[C@]43O)C2)OC(C)C1O (stereo partly drawn),Potency,[1],0.1 µM (active)
same,Potency,[2],0.0142 µM (active)
same,Potency,[4],inactive
same,Potency,[5],inactive
same,outcome,[18],inactive
same,Potency,[6],inactive
same,Potency,[7],0.0317 µM (active)
same,Potency,[8],0.0796 µM (active)
same,Potency,[9],0.178 µM (active)
same,max response,[20],-0.0473%
same,Potency,[10],0.1 µM (active)
same,Potency,[11],0.141 µM (active)
same,Potency,[19],0.158 µM (active)
same,Potency,[12],0.141 µM (active)
same,Potency,[13],0.141 µM (active)
same,Potency,[14],0.398 µM (active)
same,Potency,[16],0.0891 µM (active)
